From PubChem
SKN-1 inh: C. elegans SKN-1 inhibition; inhibition, % at 21.8 µM; AID 624304; C. elegans VP596 Pgst-4::GFP/RFP ratio, acrylamide-induced, 24 h; 0.49% of 360,000 active;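 active means interference check ratio from 0.5 to 1.5 plus GFP to RFP signal ratio inhibition reaching or exceeding a fixed threshold, cut at about 30% in these data, passing the limit was not always enough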
CHRM1 PAM: positive allosteric modulators of human M1 muscarinic receptor; P11229; CHO-K1 hM1, Fluo-8 calcium fluorescence, ACh EC20; 0% = ACh EC20, 100% = maximal ACh; activation, % at 3 µM; AID 588819; 0.088% of 360,000 active; in the data active means activation above about 19%, passing the limit was not always enough
Target sequence (P11229 whole entry, looked up): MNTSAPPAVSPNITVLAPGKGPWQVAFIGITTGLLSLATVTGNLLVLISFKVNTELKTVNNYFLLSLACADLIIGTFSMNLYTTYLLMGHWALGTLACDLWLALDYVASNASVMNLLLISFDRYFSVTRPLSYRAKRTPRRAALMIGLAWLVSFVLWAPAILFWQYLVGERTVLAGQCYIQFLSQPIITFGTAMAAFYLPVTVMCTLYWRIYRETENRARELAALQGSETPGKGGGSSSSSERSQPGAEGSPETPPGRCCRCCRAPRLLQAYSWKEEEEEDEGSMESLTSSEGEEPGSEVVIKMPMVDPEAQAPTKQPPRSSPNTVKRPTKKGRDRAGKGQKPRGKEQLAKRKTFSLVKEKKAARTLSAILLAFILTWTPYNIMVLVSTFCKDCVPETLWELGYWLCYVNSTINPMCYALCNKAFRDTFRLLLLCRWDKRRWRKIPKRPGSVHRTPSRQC
ATG4B inhibitor: blocks human ATG4B protease cleavage of LC3 substrate. AID 504462. ATG4B cleavage of LC3-PLA2, NBD-HPC fluorescence, 1 h. inhibition, % at 8.33 µM. Q9Y4P1. 0.51% of 340,000 active; in the data active means inhibition above about 40%
M1 antag: blocks human M1 muscarinic receptor | inhibition, % at 3 µM | 1.3% of 360,000 active | CHO-K1 hM1, Fluo-8 calcium fluorescence, ACh EC80 antagonist | P11229;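 active means percent inhibition above its own plate's cutoff, namely the mean of that plate's compound wells plus 3 SD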;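 further: peak over basal fluorescence ratio during 140 s after agonist addition; 0% = ACh EC80 plus DMSO and 100% = DMSO alone without agonist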
Myeloid diff MLP: promotes myeloid progenitor differentiation. 1% of 360,000 active. AID 624256. ER-HoxA9 myeloid progenitors, lysozyme-GFP differentiation, flow cytometry. calls only at 10 µM;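 active means normalized GFP-positive differentiation at or above the plate's own cutoff, the solvent-only control mean plus 3 SD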;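 further: cells exposed to compound for four days before flow analysis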
CHRM1 agonist: human M1 muscarinic receptor agonism; P11229; CHO-K1 hM1, Fluo-8 calcium fluorescence, agonist mode; 0% DMSO, 100% acetylcholine EC100; activation, % at 3 µM; 0.33% of 360,000 active;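 active means activation above the run's mean compound activation plus 3 SD, cut at about 16% in these data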;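 further: peak over basal fluorescence ratio within a 140 s kinetic read after compound addition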
Myeloid diff: promotes myeloid progenitor differentiation; 2% of 2,300 active; shares compounds with Myeloid diff MLP; calls only; ER-HoxA9 myeloid progenitors, GFP/Mac1 double-positive flow;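 active means share of green or green-and-red cells above 9 and 9% in run 1 or 4 and 3% in run 2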
GFP autofluor: counter-screen for myeloid differentiation promoters: compound fluorescence; 7.4% of 2,300 active; shares compounds with Myeloid diff MLP; fluorescence response, % (no concentration beside the values); ER-HoxA9 myeloid progenitors, no estrogen, GFP autofluorescence flow cytometry; vehicle wells 0%, positive control 100%;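 active means over 5% cells positive for green fluorescent reporter, or over 2% positive for both it and APC stain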;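 further: range taken on the double positive population between DMSO and positive control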
* hit, by the source's call; i = inactive; ? = inconclusive; . = not tested or not shown; + = active, no number. This is a sample that favours compounds with a hit; in the whole collection about 3.5% have one here.

SMILES	SKN-1 inh	CHRM1 PAM	ATG4B inhibitor	M1 antag	Myeloid diff MLP	CHRM1 agonist	Myeloid diff	GFP autofluor
COc1cc(C(=O)OCC(=O)N2c3ccccc3NC(=O)C2(C)C)ccc1OCC(C)C	-4	1	-5	12	i	7	.	.
CC(O)C(=O)N/N=C/c1ccccc1C(=O)O (centres undefined)	7	4	3	-6	i	-5	i	0
COc1cccc(CN(C)C(=O)/C=C/c2ccc(S(=O)(=O)N3CCCCCC3)cc2)c1	8	-2	-2	7	i	-4	.	.
CCOC(=O)c1ccccc1NS(=O)(=O)c1ccccc1F	-1	5	1	-4	+	-6	i	1
Cc1ccc(CNS(=O)(=O)c2c(C)[nH]c(C)c2C(=O)N2CCCCC2)o1	1	6	3	-5	i	2	.	.
O=C(CNC(=O)c1ccc(Oc2ccccc2)cc1)OC1CCCCC1=O (centres undefined)	-4	-1	3	3	+	-4	i	0
N#CCCN1CCCc2cc(N=Nc3ccc(C(F)(F)F)cc3)ccc21	8	18	5	-31	i	-3	.	.
Oc1oc(-c2ccco2)nc1C=Nc1cccc(Cl)c1	6	11	11	-15	i	-4	.	.
COc1ccccc1-n1c(=S)sc2c(=O)n(Cc3ccco3)c(SC)nc21	-9	-5	-2	3	i	-7	i	0
O=[N+]([O-])c1cnn(-c2nc(-c3cccs3)cc(C(F)(F)F)n2)c1	17	4	6	-4	i	-3	.	.
Cc1ccc(S(=O)(=O)NCCC(=O)O)cc1	1	8	-1	0	i	1	.	.
Cc1cc(/C=C2\SC(=Nc3ccc(F)cc3)NC2=O)c(C)n1-c1ccc(S(N)(=O)=O)cc1	-1	-2	0	-16	i	-2	i	8.0*
COc1ccc(CNC(=O)Cc2c(C(=O)O)[nH]c3ccccc23)cc1	0	9	-2	-26	i	-2	.	.
Cc1ccc(O)c(NC(=O)c2cc3nc4c(c(C(F)(F)F)n3n2)CCc2ccccc2-4)c1	-1	1	9	-1	i	-3	i	0
Cn1cc(-c2cnc3c(NC=O)cc(-c4cccc(C(F)(F)F)c4)cn23)cn1	8	-3	.	-2	+	-5	i	2
CC1Sc2ccc(C#N)cc2N(Cc2cccc(C(F)(F)F)c2)C1=O (centres undefined)	-1	-9	.	14	i	-8	.	.
O=CNc1ccc2c3c(cccc13)-c1ccccc1-2	9	10	-2	-11	+	0	i	0
CCOC(=O)[C@]12CCCC=C1N(CCc1ccc(OC)c(OC)c1)C(=O)[C@H](CC(=O)NCCCCc1ccccc1)C2	-19	.	.	.	i	.	.	.
O=C(N/N=C/c1ccc(F)cc1)c1cc(-c2ccccn2)nc2ccccc12	3	4	-6	-7	i	-3	.	.
O=C(Nc1ccc(-c2nc3c(ccc4ccccc43)o2)cc1)c1ccco1	9	8	-2	3	+	3	i	0
Cc1c2ccccc2nc2c(F)c(NCCO)c(F)c(F)c12	24	8	-9	2	+	-6	i	78*
Cc1ccccc1CN1C(=O)c2ccccc2Sc2ccc(C(=O)NCCN3CCOCC3)cc21	19	0	-8	-3	?	-7	.	.
Cc1ccc(CCNC(=O)CCS(=O)(=O)c2ccc3nc(C)sc3c2)cc1	6	-1	-2	1	i	-1	i	0
CCOC(=O)c1cc2ccccc2n1C1CCN(C)CC1	11	.	.	.	i	.	.	.
Cc1nc(C(=O)Nc2cccc(Cl)c2)nn1-c1cc(OC(C)C)c(Cl)cc1Cl	-3	3	-1	-1	+	-3	i	0
CC(Oc1ccc(Br)cc1)C(=O)Nc1nc(-c2ccccn2)cs1 (centres undefined)	6	-7	13	13	+	-2	i	0
